We go through 61 compounds from PubChem BioAssay AID1490 (National Center for Advancing Translational Sciences (NCATS), 2009).

“And” between values parts separate entries of the source, which are not always exact repeats. Equal entries are not always repeated. Among all 310,000 compounds or so, about 11,000 (3.5%) were called active. Roughly 4% stayed inconclusive and do not appear here. Calls follow the shape of the dose curve; as a rule, active = well fitted inhibition curve with a large enough effect; inconclusive = small, poorly fitted or top-dose-only effect, or another doubt; inactive = no such curve, though single readings can be large or run the other way. Only a selection was taken, and actives are over-represented in it overall.
Potency is read from the fitted curve at half-maximal effect.

This assay addresses 4'-phosphopantetheinyl transferase ffp (Bacillus subtilis) (UniProt Q9F4F7). Nature of the assay: qHTS Assay for Inhibitors of Bacillus subtilis Sfp phosphopantetheinyl transferase (PPTase).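 Also: the enzyme is Sfp with the accession as filed and its product quenches rhodamine fluorescence.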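 As to largest response in the series, negative = inhibition: 0% = enzyme reaction without inhibitor and -100% = no enzyme wells.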 Conditions: Biochemical Sfp PPTase activity. In short, it runs like this: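 Fluorescence-quenching assay: 15 nM Sfp-PPTase preincubated 15 min at room temperature with compound, then 5 uM rhodamine-CoA and 12.5 uM BHQ-2-labelled YbbR peptide added. Fluorescence (ex 525/em 598 nm) read at start and after 30 min; difference gives rate.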
For orientation: In qHTS, concentration-response curves come from the screen itself.
For `Nc1nonc1-n1nnc(C(=O)N/N=C\c2ccncc2)c1CN1CCCCC1`, the largest response in the series, negative = inhibition was 21.3% (inactive).
The same measure, in the same setting: in the case of `O=C(O)c1cccc2c1C(=O)N(C1CCCC1)C2` it was 17.2% (inactive); in that of `O=C(O)c1ccc(/C=C2\SC(=S)N(NC(=O)c3ccc(Br)cc3)C2=O)cc1`, -5.87% (inactive).
Consider `O=S(=O)(c1ccccc1)c1nc(Cc2ccccc2)oc1N1CCOCC1`, for which the Potency is 44.7 µM (active).
With `CC(=O)c1c(C)[nH]c(C(=O)Nc2cc(S(=O)(=O)N(C)C)ccc2C)c1C`, the Potency was 79.4 µM (active).
Regarding `c1ccc(COc2nsnc2N2CCOCC2)cc1`, the Potency was 28.2 µM (active).
Same read-out and setting: in the case of `C=CC(=O)c1ccc2ccccc2c1` it was 3.55 µM (active) and 31.6 µM (active).
For `Cc1ccc(CSCC2Nc3ccc(C(=O)N4CCN(c5ccc(F)cc5)CC4)cc3NC2=O)cc1` (stereo unspecified), the Potency is 50.1 µM (active).
As for `CC(C)(C)c1ccc(CN2C(=O)c3ccccc3S2(=O)=O)cc1`, the largest response in the series, negative = inhibition is -8.95% (inactive).
For the compound `OCCNc1nc(Nc2ccc(Cl)c(Cl)c2)nc2ccccc12`, the Potency is 79.4 µM (active).
`CCOCCCNc1nc(-c2ccccc2)nc2ccccc12`: the largest response in the series, negative = inhibition is 14.7% (inactive).
Consider `CCc1nonc1NC(=O)c1oc2ccc(Cl)cc2c1C`, for which the largest response in the series, negative = inhibition is -4.03% (inactive).
On the same count and under the same terms, to `COc1cccc(-n2c(=S)sc3c(=O)n(-c4ccccc4C)c(SCC(=O)O)nc32)c1` belongs 4.84% (inactive).
The same measure, in the same setting: to `Cc1c(NC(=O)c2cc(-c3ccc(Br)cc3)on2)c(=O)n(-c2ccccc2)n1C` belongs 2.71% (inactive).
Regarding `Cc1cccc(C)c1OCC(=O)NC(Cc1c[nH]c2ccccc12)C(=O)O` (stereo unspecified), the largest response in the series, negative = inhibition was 12.2% (inactive).
With `COc1cc(NC(=S)N2CCCC(C)C2)cc(OC)c1OC` (stereo unspecified), the Potency is 20 µM (active).
On to `Cc1cccc(NC(=O)N2CCCCCC2)c1C`, for which the largest response in the series, negative = inhibition was 3.74% (inactive).
On the same count and under the same terms, in the case of `COC(=O)CNC(=O)c1cc(-c2ccncc2)nc2ccccc12` it was 8.93% (inactive); in that of `CSCCC(NS(=O)(=O)c1ccc(C)cc1)C(=O)NCCc1c[nH]c2ccccc12` (stereo unspecified), 6.95% (inactive); in that of `C/C(=N\Nc1nc2ccccc2[nH]1)c1cccs1`, -4.19% (inactive).
Still for that read-out and setting: in the case of `N=c1c2c(-c3ccccc3)c(-c3ccccc3)oc2ncn1Cc1ccco1` it was -5.12% (inactive).
The same measure, in the same setting: in the case of `O=C(NCCc1ccccc1)C(=O)NCC1OCCN1S(=O)(=O)c1cccs1` (stereo unspecified) it was 15% (inactive).
`Cc1ccc(CNC(=O)CCC(=O)N2CC(C)Sc3ccccc32)cc1` (stereo unspecified): the largest response in the series, negative = inhibition is 23.4% (inactive).
As to `CCOC(=O)C1=NO[C@@]2(C=C(Br)C(=O)[C@H]3O[C@H]32)C1`, the Potency is 31.6 µM (active).
As to `O=S(=O)(c1ccc(F)cc1)N1CCN=C1SCc1cccc(F)c1`, the largest response in the series, negative = inhibition was 5.65% (inactive).
On the same count and under the same terms, in the case of `Cc1noc(C)c1-c1ccc2ncnc(NCc3ccc4[nH]ccc4c3)c2c1` it was -0.183% (inactive).
Consider `CCN1/C(=C/C(=S)Nc2ccccc2)Sc2ccccc21`, for which the Potency was 14.1 µM (active).
Turning to `NS(=O)(=O)c1ccc(NC(=S)N2CCCC2)cc1`, the largest response in the series, negative = inhibition was 13.2% (inactive).
On the same count and under the same terms, to `CCOc1ccccc1Nc1ccc2nonc2c1[N+](=O)[O-]` belongs 1.09% (inactive).
As for `CC(=O)OC(COc1ccc(F)cc1)Cn1cnc2ccccc21` (stereo unspecified), the largest response in the series, negative = inhibition was -2.66% (inactive).
Still for that read-out and setting: in the case of `Cc1cccc(C(=O)NCC(=O)OCC(=O)N2CC3(C)CC2CC(C)(C)C3)c1` (stereo unspecified) it was -0.692% (inactive); in that of `CCC(C)(C)NC(=O)C1c2ccccc2Oc2ccccc21`, 14.9% (inactive).
For the compound `COc1ccc(C2=NS(=O)(=O)N(C)C(C(=O)N3CCCCC3)=C2)cc1`, the largest response in the series, negative = inhibition was 1.59% (inactive).
The same measure, in the same setting: to `COCCCNCCOCCOc1ccc(Cl)cc1Br` belongs 1.66% (inactive).
As to `CC(CC(=O)N1CCN(c2ccccc2)CC1)S(=O)(=O)c1ccc2c(c1)NC(=O)CS2` (stereo unspecified), the largest response in the series, negative = inhibition is 13.4% (inactive).
Still for that read-out and setting: in the case of `CCCCCCn1c(SCC(=O)c2ccccc2)nc2c1c(=O)[nH]c(=O)n2C` it was -15.2% (inactive); in that of `CN1C(=O)C(CC(=O)Nc2ccccc2)S/C1=N/c1nccs1` (stereo unspecified), 15.1% (inactive).
In the case of `C=CS(=O)c1sc(Cl)c(N2CCOCC2)c1[N+](=O)[O-]` (stereo unspecified), the Potency is 10 µM (active).
Regarding `Cc1ccc(NC(=O)c2csc3c2CCCC3)cc1`, the largest response in the series, negative = inhibition was -32.4% (inactive).
With `CCOC(=O)c1c(NC(=O)CCC(=O)NCc2ccco2)sc2c1CCCC2`, the largest response in the series, negative = inhibition was -8.63% (inactive).
On the same count and under the same terms, in the case of `CCOC(=O)C1CCN(S(=O)(=O)c2c(C)noc2C)CC1` it was 0.623% (inactive).
For `CC(C)(C)C(=O)NC1CC2CCCC(C1)N2C(=O)Nc1ccccc1F` (stereo unspecified), the largest response in the series, negative = inhibition is 15.8% (inactive).
As to `Cc1cccc(N=C2NN=C(c3c[nH]c4ccccc34)CS2)c1`, the largest response in the series, negative = inhibition was -49.9% (inactive).
As to `Cc1ccc(C(=O)N/C(=C/c2ccco2)C(=O)NCCc2c[nH]c3ccccc23)cc1C`, the largest response in the series, negative = inhibition is 21.3% (inactive).
Same read-out and setting: to `CCOc1ccc(N2C(=O)CN(c3cccc4ccccc34)C2=S)cc1` belongs 11.1% (inactive).
For `O=C(Cc1cccs1)Nc1cccc(-c2nc3ccccc3[nH]2)c1`, the largest response in the series, negative = inhibition is 9.29% (inactive).
`CCc1nnc(NC(=O)/C=C/c2ccc(C)o2)s1`: the largest response in the series, negative = inhibition was 1.89% (inactive).
Same read-out and setting: to `O=C(c1cccc([N+](=O)[O-])c1)N1CCN(C(=O)c2ccco2)CC1` belongs 3.81% (inactive); to `COC(=O)C1=C(C)N(c2ccc(Br)cc2)C(=O)/C1=C\c1ccco1`, -29.4% (inactive).
The same measure, in the same setting: to `COC(=O)CCCC1=CC2=CC(=O)C(C)(OC(=O)c3cccs3)C(=O)C2=CN1c1ccc(CO)cc1` (stereo unspecified) belongs -1.16% (inactive).
Same read-out and setting: in the case of `Cn1nccc1C(=O)NC1CCCc2c1cnn2-c1ccc(F)cc1F` (stereo unspecified) it was 12.2% (inactive); in that of `OCC(CO)NC1C[C@](O)(CO)[C@@H](O)[C@H](O)[C@H]1O` (stereo partly specified), 7.78% (inactive); in that of `O=C(NCCc1ccc(Cl)cc1)c1cccc(N2CCCC2=O)c1`, 4.32% (inactive).
In the case of `Cn1nnc(NC(=S)NC(=O)c2ccccc2)n1`, the Potency was 35.5 µM (active).
On to `Fc1ccc(COc2cccc(-c3n[nH]c(=S)o3)c2)cc1`, for which the Potency is 39.8 µM (active).
Consider `C=C1C(=CC=C2CCC[C@@]3(C)[C@@H]2CC[C@H]3[C@H](C)CCCC(C)C)C[C@@H](O)C[C@@H]1O`, for which the largest response in the series, negative = inhibition is 3.54% (inactive).
The same measure, in the same setting: to `CN(c1ccc(O)cc1)c1nc(-c2cccnc2)cs1` belongs 0.24% (inactive).
`Cc1ccc(OC(=O)c2c(C)nn(-c3ccccc3)c2C)cc1`: the largest response in the series, negative = inhibition is -5.58% (inactive).
On the same count and under the same terms, in the case of `O=C(COc1nsnc1N1CCOCC1)Nc1ccccc1Cl` it was 10.1% (inactive); in that of `CSc1ccc(CCNC(=O)CS(=O)(=O)Cc2nc(-c3ccccc3F)oc2C)cc1`, 17.7% (inactive).
On the same count and under the same terms, to `Cc1cccc([C@@H]2[C@@H]3C(=O)N(Cc4ccccc4)C(=O)[C@@H]3[C@]3(C)C(=O)N(c4ccc(Br)cc4)C(=O)N23)c1` belongs 0.791% (inactive).
